60 compounds from PubChem BioAssay AID2314 (National Center for Advancing Translational Sciences (NCATS), 2010) can be followed below.

In all, about 300,000 compounds went through this assay and about 37,000 (12%) were called active. No stated cut-off is given here; in the data, active means max response mostly above about 13% (no sharp cut-off); inactive means mostly below about 14%. The entries come from a sample that favours actives as a whole.

The nature of this assay: Cycloheximide Counterscreen for Small Molecule Inhibitors of Shiga Toxin. Further: read at 38.3 µM for the half of the compounds with a filed dose; 0% is about no effect. The conditions noted are these: cell reporter, cycloheximide protein synthesis inhibition counterscreen; stronger effect = higher value. Background: Counterscreens check selectivity or assay interference.
On to `Cc1c(CC(=O)N2CCN(C(=O)C3COc4ccccc4O3)CC2)c(=O)oc2c(O)c(O)ccc12` (stereo not given), for which the max response was -3.9% (inactive).

On to `CSCC[C@H](NC(=O)OC(C)(C)C)C(=O)N/N=C/c1cc2ccc(C)cc2nc1Cl`, for which the max response is -2.35% (inactive).

In the case of `COc1cc2c(cc1/C=C1/NC(=O)N(c3ccccc3)C1=O)OCO2`, the max response is 6.72% (inactive).

As to `CCc1cccc(NC(=S)N(CCN(C)C)C2CCN(C(C)C)CC2)c1`, the max response was -3.94% (inactive).

As to `CCN=C1S/C(=C\c2cc(Br)ccc2OCC(=O)OCC)C(=O)N1CC`, the max response was 2.07% (inactive).

Regarding `COc1ccc(N2CCN(S(=O)(=O)CCNC(=O)C34CC5CC(CC(C5)C3)C4)CC2)cc1`, the max response was -6.7% (inactive).

Regarding `COc1ccc(S(=O)(=O)c2c[nH]c(=S)[nH]c2=O)cc1Cl`, the max response is -3.71% (inactive).

Regarding `CCOc1ccccc1NC(=O)Cc1cccs1`, the max response is -3.39% (inactive).

On to `O=C(COc1ccccc1[N+](=O)[O-])NC1CC1`, for which the max response is 1.49% (inactive).

For `COc1ccccc1CCNC(=O)C1CCN(C(=O)/C=C/c2ccccc2)CC1`, the max response was 14.7% (active).

`CC1=C(C(=O)NC2CC(C)(C)Cc3c2cnn3-c2ccc(C)cc2)OCCO1` (stereo not given): the max response was 10.7% (inactive).

`CCN(C(=O)COC(=O)/C=C/c1nc2ccccc2s1)C1CCS(=O)(=O)C1` (stereo not given): the max response was -3.69% (inactive).

As for `COc1cc(NC(=O)C2CC(c3ccccc3O)=NO2)c(OC)cc1Cl` (stereo not given), the max response is -1.7% (inactive).

`Cc1cc(N/N=C\c2ccc(Br)cc2)nc(-n2nc(C)cc2C)n1`: the max response is -2.43% (inactive).

In the case of `Cc1[nH]c2ccccc2c1C(=O)CN1CCCC(C)C1` (stereo not given), the max response was 4.44% (inactive).

On to `CC(=O)Nc1ccc(S(=O)(=O)NNC(=O)CCc2ccccc2)cc1`, for which the max response is 17.5% (inactive).

Consider `c1n[nH]c(NCc2ccc3c(c2)OCO3)n1`, for which the max response is -1.69% (inactive).

Regarding `COc1ccc(-c2nc(CS(=O)CC(=O)NCc3ccccc3)c(C)o2)cc1OC` (stereo not given), the max response is 4.98% (inactive).

Take `O=C(C(NS(=O)(=O)c1cccc2nsnc12)c1ccccc1)N1CCN(c2ccccc2)CC1` (stereo not given): the max response is 4.26% (inactive).

On to `COCCNC(=S)c1ccc(OC)cc1`, for which the max response was 5.78% (inactive).

On to `COc1cc(C)c(C(C)C)cc1S(=O)(=O)n1ccnc1`, for which the max response is 0.42% (inactive).

Take `Cc1ccc(S(=O)(=O)N(CC(O)CN2C(=O)NC(C)(C)C2=O)c2cccc([N+](=O)[O-])c2)cc1` (stereo not given): the max response is -3.67% (inactive).

Turning to `Cc1ccc(S(=O)(=O)N2CCN(C)CC2)cc1C(=O)NC1CCCCC1`, the max response was -0.406% (inactive).

Consider `O=C(CSc1nc2ccccc2o1)N/N=C/c1ccccc1C(=O)O`, for which the max response was 13.7% (active).

As to `CCCOC(=O)Nc1ccccc1C(N)=O`, the max response is -2.21% (inactive).

For `COc1cccc(CNC(=O)CCC2CCCN(C(=O)c3ccoc3C)C2)c1` (stereo not given), the max response is 5.76% (inactive).

In the case of `CN1CCN(/N=C/c2ccc(-c3ccc([N+](=O)[O-])cc3)o2)CC1`, the max response is 31.4% (active).

Consider `CCCC(O)(CCC)C(=O)NN(C(=O)CCl)c1cccc(C)c1`, for which the max response is 4.6% (inactive).

In the case of `COc1ccccc1C(=O)Nc1ccc(NC(=O)c2ccco2)c(C)c1`, the max response is 10.8% (inactive).

As for `CCN(CC)CCCNC(=O)c1cn(C)c2ccc(S(=O)(=O)N(C)C3CCCCC3)cc2c1=O`, the max response was -5.84% (inactive).

Regarding `Cc1[nH]c2ccccc2c1/C=N\NC(=O)Cn1nnc(-c2ccccc2)n1`, the max response was -0.477% (inactive).

As for `CCOC(=O)C1CCN(S(=O)(=O)c2ccc3c(c2)N(C(C)=O)CCO3)CC1`, the max response was 2.65% (inactive).

Regarding `CCCNC(=O)c1ccc(N2CCC3(CC2)CC(c2ccc(Cl)cc2)=NO3)c([N+](=O)[O-])c1`, the max response is -0.889% (inactive).

As to `COc1cccc(CSc2nc3nc(C)cc(C)n3n2)c1`, the max response is 3.55% (inactive).

On to `O=C1/C(=C/c2cccs2)CCC1C1CCCC1` (stereo not given), for which the max response was 29.4% (active).

As for `COc1ccc(OCCCC(=O)NCCc2ccccc2)cc1`, the max response is -2.28% (inactive).

As for `CC(NS(=O)(=O)c1ccc(Cl)cc1)C(=O)Nc1ccc2c(c1)OCCO2` (stereo not given), the max response was -1.8% (inactive).

In the case of `Cc1ccc([N+](=O)[O-])c(OCCCNCC(C)O)c1` (stereo not given), the max response was 17.1% (inactive).

On to `Cn1c2ccc(F)cc2c2nnc(NN)nc21`, for which the max response is 0.49% (inactive).

On to `COc1ccc(-c2nn(-c3ccccc3)cc2/C=N/Nc2ccccn2)cc1OC`, for which the max response was 14.8% (active).

As to `CC(C)c1ccc(Nc2ncccc2C#N)cc1`, the max response was 43.2% (active).

For `CCN(CC(=O)Nc1ccc(Cl)c(S(=O)(=O)N(C)C)c1)Cc1nc2ccccc2c(=O)[nH]1`, the max response is -3.17% (inactive).

`COCCCn1c(SCc2cccc(OC)c2)nc2cc(OC)c(OC)cc2c1=N`: the max response is 6.77% (inactive).

In the case of `CC(C)CNC(=O)C(=O)Nc1ccc(N(C)C)cc1`, the max response is 38.6% (active).

As for `COC(=O)c1sccc1NN1C(=O)c2ccccc2C1=O`, the max response was 28.6% (active).

In the case of `CCCCCc1c(C)nc(N2CCN(Cc3ccc4c(c3)OCO4)CC2)[nH]c1=O`, the max response was -0.993% (inactive).

Take `Cc1ccc(N2CCN(C3=NC(=O)/C(=C\c4cccs4)S3)CC2)cc1`: the max response is 3.49% (inactive).

On to `CCc1ccc(NC(=O)C(C)OC(=O)/C=C/c2cccc([N+](=O)[O-])c2)cc1` (stereo not given), for which the max response was 59.2% (active).

For `COc1ccc2[nH]c(C(=O)Nc3ccccc3Cl)cc2c1`, the max response was 36.2% (active).

For `O=c1[nH]c(SCc2cccc(F)c2)nc2ccccc12`, the max response is 0.0734% (inactive).

For `CCN1CCN(c2ccc(NC(=O)c3cnccn3)cc2)CC1`, the max response is 26% (active).

Consider `O=C(N/N=C/c1ccc(OCC2COCCO2)cc1)c1ccc(Br)cc1` (stereo not given), for which the max response is 3.9% (inactive).

As to `CCCOc1ccc(/C=N/NC(=O)C2CC2)c(OCCC)c1`, the max response was 1.32% (inactive).

`O=S(=O)(Nc1ccc2[nH]ncc2c1)c1ccccc1Cl`: the max response is -3.76% (inactive).

As to `CC(=O)c1ccc(-c2nnc(CCC(=O)N(C)Cc3cnc4ccccn34)o2)s1`, the max response was 8.64% (inactive).

As to `COCc1c(C(=O)N/N=C/C2CC=CCC2)nnn1-c1nonc1N` (stereo not given), the max response was 1.58% (inactive).

For `COc1ccccc1C(=O)NNC(=O)c1ccc(NC(=O)c2ccccc2)cc1`, the max response was -2.29% (inactive).

Consider `COc1ccc(/C(C)=N/NC(=O)c2ccc3nc[nH]c3c2)cc1`, for which the max response is -2.63% (inactive).

Take `COc1ccc(C2CC(c3cccs3)=NN2c2nc(C)c(C(C)=O)s2)cc1OC` (stereo not given): the max response was 14% (inactive).

For `COC(=O)c1cc(NC(=O)C2C3C=CC(C3)C2C(=O)O)cc(C(=O)OC)c1` (stereo not given), the max response was -3.42% (inactive).
